D2 ag-1: activates the human D2 dopamine receptor | DiscoveRx PathHunter D2 beta-arrestin, luminescence, 90 min; 100% = 57 uM dopamine signal | P14416 | activation, % (concentration not given with the values) | AID 624465 | actives 0.084% (n = 360,000); in the data active = activation above about 40%; inconclusive = between about 15% and that limit
Target sequence (P14416 whole entry, looked up): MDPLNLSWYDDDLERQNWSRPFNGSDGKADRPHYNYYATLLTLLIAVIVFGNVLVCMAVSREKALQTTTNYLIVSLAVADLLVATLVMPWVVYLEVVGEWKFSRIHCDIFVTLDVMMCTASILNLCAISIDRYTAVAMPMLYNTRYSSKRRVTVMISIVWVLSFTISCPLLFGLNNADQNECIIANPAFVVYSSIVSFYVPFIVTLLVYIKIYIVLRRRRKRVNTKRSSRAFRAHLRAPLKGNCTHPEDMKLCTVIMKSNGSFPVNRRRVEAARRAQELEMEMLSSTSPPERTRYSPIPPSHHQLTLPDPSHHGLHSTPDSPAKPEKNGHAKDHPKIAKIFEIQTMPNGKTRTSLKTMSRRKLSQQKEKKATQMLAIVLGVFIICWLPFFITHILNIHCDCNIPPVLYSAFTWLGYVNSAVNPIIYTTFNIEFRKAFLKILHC
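Agonist mode: compounds alone added to overnight-plated D2 PathHunter cells for 90 min at 37 C, with 57 uM final dopamine (EC100) defining full response. Beta-arrestin recruitment detected by chemiluminescent reagent, read after 1 h at ambient temperature.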
D2 antag: antagonizes the human D2 dopamine receptor; HEK293 TREx D2 cells, calcium flux, dopamine EC80; P14416; inhibition, % at 10 µM; actives 2% (n = 340,000); AID 485344; in the data active = inhibition above about 30%; inactive = below that, where a call was filed; also: 0% is about no effect
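Compounds are added to dye-loaded, induced HEK293 T-REx cells coupled to calcium release via D2; after a 3 min kinetic read an EC80 dopamine stimulus is given and fluorescence is recorded for 3 more min.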
D2 PAM-1: human D2 receptor positive allosteric modulation | actives 0.23% (n = 360,000) | P14416 | DiscoveRx D2 beta-arrestin cells, luminescence, 90 min; 100% = 57 uM dopamine signal | AID 624464 | potentiation, % (no concentration beside the values); in the data active = potentiation above about 50%; inconclusive = mostly about 30% to 49%
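PathHunter D2 cells, attached overnight at 37 deg C, received compound in DMSO plus dopamine at EC20 (50 nM final) for 90 min at 37 deg C. Beta-arrestin recruitment was read as luminescence after 1 h with detection reagent at ambient temperature.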
D2 PAM-2: positive allosteric modulators of human D2 dopamine receptor. P14416. HEK293 T-REx D2, calcium flux, EC20 dopamine potentiation. potentiation, % at 10 µM. actives 0.34% (n = 340,000);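 active = potentiation over 3 SD above the plate norm, cut at about 30% in these data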; also: 0% is about no effect
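Calcium flux readout, no-wash dye, 1 read/s. Inducible HEK293 Trex D2 line, overnight 30 C. Compound alone 180 s (agonist flags), then EC20 dopamine, another 180 s to score potentiation.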
D2 ag-2: D2 dopamine receptor (human) agonism. HEK293 T-REx D2 cells, calcium flux agonist mode. activation, % at 2 µM. actives 0.53% (n = 340,000). AID 485358;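 active = activation over 3 SD above normal in the single-dose calcium agonist read, cut at about 30% in these data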; also: 0% is about no effect
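Agonism scored from kinetic calcium signal (1 read/sec, 180 s) following compound pin transfer, after a 10 s baseline. Cells: HEK293 Trex line expressing inducible D2 receptor coupled to calcium, dye-loaded after overnight culture at 30 C.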
* = called active by the depositor. Compounds with a hit are over-represented: about 2.4% of the library has one in this group of screens.

Screening CCOC(=O)N1CCC(=NNC(=O)Cn2ccc(C(F)(F)F)n2)CC1 returned D2 ag-1 -0.4, D2 antag -22.1, D2 PAM-1 -1.9, D2 PAM-2 32.9* and D2 ag-2 -0.5.
For Cc1ccc(S(=O)(=O)N(C)C)cc1NC(=S)Nc1ccc2[nH]c(=O)[nH]c2c1 the results were D2 ag-1 -1.8, D2 antag 48.9*, D2 PAM-1 -23.6, D2 PAM-2 -13.9 and D2 ag-2 1.4.
Screening CNC(=O)C1CCN(C(=O)N2CC(C)Oc3ccc(Cl)cc32)CC1 (centres undefined) returned D2 PAM-2 6.0 and D2 ag-2 0.1.
Cc1ccc(Cl)c(OCC(=O)Nc2ccc3c(c2)OCCO3)c1 was read as D2 ag-1 -0.5, D2 antag 5.0, D2 PAM-1 -4.8, D2 PAM-2 -0.8 and D2 ag-2 0.2.
`CC(=O)OCCn1c2nc(=O)[nH]c(=O)c-2nc2cc(C)c(C)cc21` gave D2 ag-1 -1.6, D2 antag 29.3, D2 PAM-1 -2.7, D2 PAM-2 8.9 and D2 ag-2 112.4*.
`CN(C)c1ccc(/C=C/C(=O)c2ccc(O)cc2)cc1` gave D2 ag-1 4.3 and D2 PAM-1 0.0.
Screening C=CCN1C(c2ccc(OCC)cc2)=CS/C1=C(\C#N)c1nnc2n1CCCCC2 returned D2 ag-1 5.2, D2 antag 11.5, D2 PAM-1 8.6, D2 PAM-2 45.3* and D2 ag-2 0.5.
`Cc1ccc(NC(=S)NC2CCN(Cc3ccccc3)CC2)cc1C` gave D2 ag-1 -8.7, D2 antag 77.6*, D2 PAM-1 inconclusive, D2 PAM-2 -24.4 and D2 ag-2 3.1.
`COc1ccc(CCN(C)C2CCCN(C(=O)c3sccc3C)C2)cc1OC` (centres undefined) gave D2 ag-1 -1.9, D2 antag 57.0*, D2 PAM-1 -14.6, D2 PAM-2 -26.2 and D2 ag-2 0.2.
Screening COc1ccc(OC)c(CNc2ncnc3c2nc2n3CCCC2)c1 returned D2 PAM-2 -0.1 and D2 ag-2 -0.6.
Screening CCOc1ccccc1CNC(=O)CN1C(=O)CCn2nc(-c3cn(C)c4ccccc34)cc21 returned D2 PAM-2 -3.0.
`COc1ccc(NC(=O)C2CC(=O)N(c3cccc(C)c3C)C2)cc1` (centres undefined) gave D2 ag-1 -3.4, D2 antag 31.1*, D2 PAM-1 -8.6, D2 PAM-2 -12.7 and D2 ag-2 0.3.
`Cc1ccc(-n2nnnc2CN2CCCCC2)cc1` gave D2 ag-1 2.0, D2 antag 37.8*, D2 PAM-1 -1.8, D2 PAM-2 0.6 and D2 ag-2 0.0.
C/C(=N\NC(=O)c1nnn(-c2nonc2N)c1-c1cccs1)c1ccc(C)cc1 was read as D2 ag-1 -8.8, D2 antag 11.4, D2 PAM-1 0.6, D2 PAM-2 7.0 and D2 ag-2 8.1.
`Cc1ccc(C(=O)O/N=C(\N)c2ccc(Br)cc2)cc1` gave D2 ag-1 inconclusive, D2 antag 33.6*, D2 PAM-1 27.7, D2 PAM-2 -21.8 and D2 ag-2 0.9.
Cc1cccc(C(=O)O/N=C(/c2ccccc2)c2ccncc2)c1 was read as D2 ag-1 inconclusive, D2 antag 0.3, D2 PAM-1 63.4*, D2 PAM-2 12.5 and D2 ag-2 -1.8.
`Nc1nonc1C(=O)NCCNCc1c(OCc2ccccc2F)ccc2ccccc12` gave D2 ag-1 0.5, D2 antag 16.3, D2 PAM-1 -13.9, D2 PAM-2 -34.1 and D2 ag-2 -1.7.
CCOC(=O)CNC(c1ccccc1)c1cc(Br)ccc1NC(=O)CCN1CCOCC1 (centres undefined) was read as D2 ag-1 -6.6, D2 antag 37.9*, D2 PAM-1 -21.4, D2 PAM-2 -26.8 and D2 ag-2 0.2.
Screening COC(=O)c1cc(OC)c(OC)cc1NC(=O)c1ccco1 returned D2 ag-1 1.5, D2 antag -3.6, D2 PAM-1 -3.3, D2 PAM-2 2.3 and D2 ag-2 1.0.
`c1ccc(COc2cccc(CN3CCCCC3)c2)cc1` gave D2 ag-1 -5.2, D2 PAM-1 -4.9 and D2 PAM-2 -12.8.
`CCOc1ccc2oc(=O)cc(CN3CCN(c4ccc(OC)cc4)CC3)c2c1` gave D2 PAM-2 -1.6 and D2 ag-2 1.2.
C=CCc1cc(Cl)ccc1OCCNCCOC was read as D2 ag-1 -3.8, D2 antag 55.2*, D2 PAM-1 -23.1, D2 PAM-2 -48.7 and D2 ag-2 0.2.
`O=C1C(NS(=O)(=O)c2cccs2)=C(N2CCN(Cc3ccccc3)CC2)C(=O)c2ccccc21` gave D2 ag-1 7.2, D2 antag 39.1*, D2 PAM-1 -18.2, D2 PAM-2 -23.2 and D2 ag-2 -0.9.
O=C(Cc1ccc(Cl)cc1)Nc1ccc(N2CCN(C(=O)c3ccco3)CC2)cc1 was read as D2 ag-1 1.3, D2 antag -15.8, D2 PAM-1 -12.7, D2 PAM-2 32.2* and D2 ag-2 -0.2.
Screening CS(=O)(=O)c1ccc(Oc2ccc(-c3nnco3)cc2)c([N+](=O)[O-])c1 returned D2 ag-1 1.8, D2 antag -2.2, D2 PAM-1 6.7, D2 PAM-2 41.3* and D2 ag-2 1.8.
`Oc1ccc(NCc2ccc(OCc3ccccc3)cc2)cc1` gave D2 ag-1 40.2*, D2 antag -4.8, D2 PAM-1 13.5, D2 PAM-2 7.6 and D2 ag-2 -1.0.
`Cn1cnc2c(=O)oc3ccc(S(=O)(=O)N4CCN(c5cccc(Cl)c5)CC4)cc3c21` gave D2 ag-2 -1.8.
`CC(=O)NC(c1cccc(F)c1)c1nc(-c2ccccc2C)cs1` (centres undefined) gave D2 ag-1 -3.4 and D2 PAM-1 -5.3.
O=c1nc2ccccc2c2n1CC(CN1CCN(C(c3ccccc3)c3ccccc3)CC1)N2 (centres undefined) was read as D2 ag-1 -0.5, D2 antag 47.2*, D2 PAM-1 -15.6, D2 PAM-2 -27.0 and D2 ag-2 -0.6.
`CCOC(=O)Cc1ccc(NC(=O)N(Cc2ccc(CC)cc2)Cc2cn[nH]c2-c2ccc(OC)cc2)cc1` gave D2 PAM-2 -9.4 and D2 ag-2 -0.2.
